Source: PubChem (several laboratories)
TRPM1 prom inh = MITF TRPM1 promoter inhibition in SK-MEL-5 cells; SK-MEL-5 TRPM1 promoter luciferase, 24 h; inhibition, % at 12.5 µM; hit rate 0.83% among 330,000;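 active means mean inhibition across replicates of 60% or more, whatever share of single replicates reaches that level; inconclusive means some that reach 60%, reason not given; inactive means mean inhibition across replicates below 60%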
TWEAK Fn14 block = inhibitors of TWEAK-Fn14 interaction signaling. TWEAK-stimulated Fn14 reporter cells, luciferase luminescence, 8 h. inhibition, % at 10 µM. hit rate 2% among 360,000. AID 1159606; in the data active means inhibition above about 50%
TROY NFkB inh = blocks TROY-dependent signaling in reporter cells; AID 1347056; hit rate 0.98% among 360,000; inhibition, % at 10 µM; Q293 LMP1-TROYcd NF-kB luciferase reporter, 4 h;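 active means compounds whose plate-normalised and pattern-corrected inhibition of the luciferase reporter signal at the single screening dose is 50% or more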
EBV LMP1 NFkB = Epstein-Barr LMP1 NF-kappaB reporter inhibition. LMP1-induced NF-kappaB luciferase reporter cells, luminescence. hit rate 0.69% among 350,000. inhibition, % at 12.5 µM. AID 504558; in the data active means inhibition above about 41%; inconclusive means no clear call, values can overlap the other calls;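 further: 0% = neutral control wells and 100% = reference inhibitor control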
HIF-2a block = inhibitors of HIF-2a; 786-0 RCC cells HIF-2a reporter, luciferase luminescence, overnight; inhibition, % at 18.8 µM; hit rate 0.72% among 360,000; AID 624352;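 active means inhibition of the luminescence signal of 40% or more relative to plate controls, in a single-dose primary screen at 18.75 µM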
Peg3 prom inh = reduces Peg3 promoter-driven luciferase expression in HeLa. HeLa PEG-Prom luciferase reporter, luminescence, overnight. inhibition, % at 20 µM. hit rate 1.7% among 360,000;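 active means inhibition of at least 50% at 20 µM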
The depositor's hits bear a star; ? = inconclusive; nt = no result given. Compounds with a hit are over-represented: about 4% of the library has one in this group of screens.

SMILES	TRPM1 prom inh	TWEAK Fn14 block	TROY NFkB inh	EBV LMP1 NFkB	HIF-2a block	Peg3 prom inh
CCN(CC)S(=O)(=O)c1cccc(NC(=O)COC(=O)C2CC3C=CC2C3)c1 (stereo not given)	-14.4	4.0	-1.0	5.0	11.6	16.9
COc1ccc2c(c1)c(/C=N/Nc1nc3ccccc3[nH]1)c(C)n2C	4.5	88.1*	54.0*	-3.6	-34.5	15.0
Cc1[nH]c(-c2ccc(F)cc2)cc1C(=O)N1CCN(c2ccc(Cl)cc2)CC1	8.0	89.5*	14.6	-6.3	11.5	34.1
CCCCCN(C(=O)CCC(=O)OCCOc1ccccc1Cl)c1c(N)n(CCCC)c(=O)[nH]c1=O	7.5	1.6	4.3	-3.8	-11.4	20.6
COc1ccc(N2CCN(C(=O)c3cc(-c4ccc(F)cc4)[nH]c3C)CC2)cc1	12.2	49.9	6.8	2.3	21.3	24.1
COc1ccc(-c2[nH]c(-c3ccc(C)cc3)nc2SCC(=O)Nc2nccs2)cc1	16.9	17.2	10.7	5.9	2.9	32.3
O=C(NNC(=O)c1ccccc1C(F)(F)F)c1csc(N2CCOCC2)n1	4.0	-7.1	7.1	-4.2	17.2	-3.8
Cc1nnc(C)n1/N=C/c1cc2ccccc2nc1Cl	8.6	13.2	11.3	-9.6	15.1	78.3*
COc1ccc(C(=O)Nc2ccc(-c3ccc(C)o3)cc2)cc1S(=O)(=O)N1CCOCC1	31.0	81.8*	51.4*	14.8	-81.3	4.7
CCOc1ccc2nc3cc(NCc4ccc(OC)cc4)ccc3c(N)c2c1	?	-13.6	9.5	-9.1	21.0	92.7*
Cc1cccc(C(C#N)c2nc3ccccc3nc2C(F)(F)F)c1 (stereo not given)	-4.7	-12.3	-24.8	-0.3	8.8	20.6
O=C1C(=Cc2ccc(Cl)cc2)CCc2ccccc21	nt	70.5*	53.8*	nt	-214.0	-202.8
C=C1C(C(=O)N2CCOCC2)C1C(=O)N1CCOCC1 (stereo not given)	12.8	78.1*	56.9*	-4.9	-3.3	2.2
COc1ccc(-c2cc3c(=O)n(CC(=O)NCCCN4CCN(Cc5ccccc5)CC4)ncn3n2)cc1	-16.7	22.6	-11.8	50.4*	-41.1	-75.2
Cc1onc(-c2c(F)cccc2Cl)c1C(=O)OCC(=O)NCc1ccco1	-15.6	6.3	53.8*	-39.4	-91.1	-116.3
Cc1cccc(NC(=O)Nc2c(C)n(C)n(-c3ccccc3)c2=O)c1C	14.1	-9.2	-0.6	48.5*	18.8	15.0
COc1ccccc1NC(=O)c1ccc(NC(=O)c2cc3c(s2)CCC3)cc1	-3.7	58.7*	30.7	11.4	-8.3	13.3
Cc1ccc(NC(=O)CN2C(=O)C3CCCCN3C(=O)c3ccccc32)cc1 (stereo not given)	3.3	52.6*	nt	2.3	9.2	5.1
COc1cccc(N2CCN(c3nc(C)c(C)c(=O)[nH]3)CC2)c1	10.2	7.2	-9.8	-11.7	15.7	13.8
c1ccc2c(C3OCC4(CCCCC4)CO3)cccc2c1	nt	-30.1	-71.7	-23.4	-175.9	-192.9
C[C@@H](C(=O)Nc1ccc2c(c1)OCO2)n1c(=O)[nH]c2ccccc2c1=O	9.3	-5.1	1.7	-2.8	-6.7	-23.8
COc1cc(CNC(=O)Nc2nc(C(N)Cc3ccc(Cl)cc3)cs2)cc(OC)c1OC (stereo not given)	nt	2.6	16.9	nt	0.7	86.3*
COc1ccc(Nc2oc(COc3cccc(C)c3)nc2C#N)cc1	-23.5	67.5*	-64.4	-0.9	-70.1	-100.9
CC(SCc1cn2cc(Cl)ccc2n1)C(=O)O (stereo not given)	15.0	76.1*	nt	2.0	-0.4	1.8
COc1cccc(NC(=O)CN(C)C(C)C(=O)NC(C)c2ccc(Cl)cc2Cl)c1 (stereo not given)	-2.3	-8.0	44.8	-2.6	8.6	-0.5
SMILES	TRPM1 prom inh	TWEAK Fn14 block	TROY NFkB inh	EBV LMP1 NFkB	HIF-2a block	Peg3 prom inh
CC(=O)c1cccc(S(=O)(=O)N2CCC(C(=O)Nc3cccc(C(=O)NC4CC4)c3)CC2)c1	12.6	-16.8	62.1*	-5.8	9.5	5.4
CN(C)c1ccc(CNC(=O)C2Cc3c(-c4ccccc4Oc4ccccc4)ccnc3O2)cc1 (stereo not given)	nt	6.5	23.7	nt	-0.9	23.6
CC(C)C/C=C1\CCc2c([nH]c3ccccc23)C1=O	-62.2	-19.3	-49.8	-53.1	-253.9	-221.6
COC(=O)[C@@]1(Cc2ccc(OC)cc2)[C@H]2c3cc(C(=O)N4CCCC4)n(Cc4ccsc4Br)c3C[C@H]2CN1C(=O)c1ccccc1	nt	15.6	7.5	nt	-18.9	nt
Cc1ccccc1Nc1nc(N)nc(COC(=O)c2ccccc2)n1	-78.2	-51.5	-56.1	-20.4	-142.1	-252.2
C=CCn1c(O)c(N=NC(=S)Nc2ccccc2F)c2ccccc21	6.2	-50.6	-2.5	60.2*	17.9	33.0
NC(N)=N/N=C/c1ccc(OCc2ccc(Cl)cc2)cc1	-34.6	27.9	-10.5	-7.8	-124.3	110.1*
CCOc1ccc(NS(=O)(=O)c2ccc(N)cc2)cc1	9.4	-7.2	-2.0	1.9	-12.6	-6.7
CCC(=O)NC(c1ccco1)c1cc(Br)c2cccnc2c1O (stereo not given)	nt	-6.6	-29.3	nt	16.8	49.7
COc1ccc(C2=Nc3ccccc3N(C(=O)c3ccc(C)cc3)C2C(=O)Nc2c(C)cccc2C)cc1 (stereo not given)	nt	nt	nt	nt	-32.4	nt
Cc1nc2cc(Nc3ccncc3)ccc2s1	7.5	-5.8	5.7	-9.1	-4.9	11.6
CCOc1ccc(N2C(=O)CSC2=S)cc1	-2.2	33.3	23.1	4.2	31.5	11.9
COc1cccc(NC(=O)CNC(=O)[C@@H]2Cc3ccccc3CN2C(=O)OC(C)(C)C)c1	-1.2	-5.7	4.9	-3.0	9.6	10.4
COC(=O)c1c(C)oc2ccc(N(C(=O)c3ccncc3)S(=O)(=O)c3ccccc3)cc12	8.4	29.0	48.9	11.4	18.8	46.5
CCn1c(SCC(=O)Nc2nc3ccccc3s2)nnc1-c1ccc(Br)cc1	3.6	65.8*	0.9	-7.2	10.2	3.3
CN1/C(=C/C=C/c2n(C)c3cc([N+](=O)[O-])c([N+](=O)[O-])cc3[n+]2C)C(C)(C)c2ccccc21	nt	9.9	22.9	19.4	31.2	37.5
CCc1c(C(=O)N/N=C/c2ccc(OCc3ccc(F)cc3)c(OC)c2)nnn1-c1nonc1N	-76.5	54.9*	13.6	-24.9	-10.3	-114.7
CC1CN(C2=NC(=O)/C(=C/c3ccncc3)S2)CC(C)O1 (stereo not given)	0.4	19.3	9.5	2.9	11.5	15.9
CCOc1ccccc1-c1c2cc(O)c(=O)cc-2oc2cc(O)c(O)cc12	31.4	74.3*	22.5	9.2	8.4	43.1
Cn1cc(C(=O)c2ccc(Cl)cc2Cl)cc1C(=O)N/N=C(\N)COc1ccc(F)cc1	-4.6	22.4	9.0	2.7	33.0	16.2
CC1(C)CC(=O)C=C(NCCN2CCN(C(=S)Nc3ccccc3)CC2)C1	-0.1	10.1	-11.0	69.7*	4.0	2.1
